Results published in PubChem BioAssay (Tox21).
Inconclusive results are not listed. Where a call stands in place of a potency, no number is given. A number with no mark means an inactive call. Activity calls are given as the source filed them. Calls come from the whole dose curve; as a rule, active = well fitted cell-killing curve with a large enough effect in the repeat runs; inconclusive = weak or mixed curves, or effect the other way; inactive = flat fitted curve, though single readings scatter.

Assay: qHTS assay to identify small molecule antagonists of the estrogen receptor alpha (ER-alpha) signaling pathway using the BG1 cell line in the presence of 0.1 nM 17-beta-estradiol - cell viability counter screen (AID 1259241); note: nearly all actives have a fitted effect of over 40% in size
Settings: VM7Luc4E2 (BG1) viability, CellTiter-Fluor protease, 22 h, 0.1 nM estradiol agonist added; series mostly up to 92.4 µM
In short: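 Measures cytotoxicity alongside the ER-alpha antagonist readout: VM7Luc4E2 cells, charcoal-stripped serum, 0.1 nM 17beta-estradiol final, 22 hr compound incubation at 37C, CellTiter-Fluor fluorescence.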
Potency is the fitted concentration of half-maximal effect.

SMILES | Potency | activity change, negative = cytotoxicity
Cc1cnccn1 | inactive | –
C/C=C/CO | inactive | –
ClC/C=C\CCl | inactive | –
CN1[C@@H]2CC[C@@H]1CC(OC(=O)C(CO)c1ccccc1)C2 (some centres undefined) | inactive | –
O=C1OC(=O)c2ccc3c4c(ccc1c24)C(=O)OC3=O | inactive | –
O=S(O)O | – | 0.521% [at 19 µM]
C[Si](C)O[Si](C)C | inactive | –
O=C1C=CC(=O)N1c1ccccc1 | 61.1 µM (active) | –
CN1[C@@H]2CC[C@H]1CC(OC(=O)C(CO)c1ccccc1)C2 (some centres undefined) | inactive | –
Clc1ccc(C(c2ccccc2Cl)C(Cl)Cl)cc1 (centres undefined) | inactive | –
CCCC(O)C(O)CO (centres undefined) | inactive | –
CCOC(OCC)C(=O)c1ccccc1 | inactive | –
CCN(CC)c1cccc(C)c1 | inactive | –
O=Nc1ccc(NO)cc1 | inactive | –
COC(=O)NCCC[Si](OC)(OC)OC | inactive | –
Cc1c(C(=O)O)cccc1[N+](=O)[O-] | inactive | –
CCC(C)c1ccccc1 (centres undefined) | inactive | –
Cc1cccc(C)n1 | inactive | –
CCc1cccc(C)c1 | inactive | –
O=C(O)Cc1ccc(OCCNC[C@H](O)c2ccccc2)cc1 | inactive | –
CCOC(/C=C(\C)CCC=C(C)C)OCC | inactive | –
CN1CN(C)CN(C)C1 | inactive | –
C1CC(COCC2CO2)CCC1COCC1CO1 (centres undefined) | inactive | –
O=C1OC(OC(=O)c2cccnc2Nc2cccc(C(F)(F)F)c2)c2ccccc21 (centres undefined) | inactive | –
CCc1cccc(CC)c1NC(=O)C(=O)O | inactive | –
CCCCCCCC/C=C\CCCCCCCC(=O)NCc1ccc(O)c(OC)c1 | inactive | –
CCCCCCCCCCCCCOP(=O)(O)O | inactive | –
OCCC(O)CO (centres undefined) | inactive | –
C=CC(=O)OCCN(CC)CC | inactive | –
